As a reminder, the AC50 is the concentration giving half of the maximal activity seen.

The source of these data is PubChem BioAssay AID1851 (National Center for Advancing Translational Sciences (NCATS), 2009).

SMILES strings stand for the structures. Where “and” joins values, the source holds several entries; their conditions need not be identical. Equal entries are not always repeated. The whole screen tested about 16,000 compounds, of which about 5,700 (36%) were called active. Roughly 24% stayed inconclusive and do not appear here. Calls follow the shape of the dose curve; as a rule, active = well fitted curve in the direction sought with a large enough effect; inconclusive = small, poorly fitted or top-dose-only effect, or effect the other way; inactive = no such curve, though single readings can be large or run the other way. This is one part of the list.
% is scaled to controls: 0 for no effect and ±100 for the full control effect.

The target in this assay is Cytochrome P450 1A2 (Homo sapiens) (UniProt P05177). In words: Cytochrome panel assay with activity outcomes. The settings on record: recombinant CYP, pro-luciferin dealkylation, luminescence, p450-cyp1a2; series mostly up to 57.1 µM.
Sequence of Cytochrome P450 1A2 (Homo sapiens) (P05177 whole entry, looked up): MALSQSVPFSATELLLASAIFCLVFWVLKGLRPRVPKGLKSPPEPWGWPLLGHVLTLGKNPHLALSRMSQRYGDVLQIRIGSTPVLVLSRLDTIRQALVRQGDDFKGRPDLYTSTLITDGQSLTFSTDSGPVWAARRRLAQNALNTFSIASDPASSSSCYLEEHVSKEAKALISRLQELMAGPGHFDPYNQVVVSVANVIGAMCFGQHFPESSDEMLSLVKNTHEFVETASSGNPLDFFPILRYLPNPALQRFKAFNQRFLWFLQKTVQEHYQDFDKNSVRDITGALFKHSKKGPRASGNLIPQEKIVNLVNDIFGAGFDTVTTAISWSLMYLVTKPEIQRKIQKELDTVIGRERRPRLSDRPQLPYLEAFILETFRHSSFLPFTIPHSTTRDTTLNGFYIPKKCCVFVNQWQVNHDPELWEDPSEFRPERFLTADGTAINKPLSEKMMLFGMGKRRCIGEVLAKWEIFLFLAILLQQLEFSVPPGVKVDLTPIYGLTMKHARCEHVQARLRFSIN
Take `C/C(CCN1CCCc2nc(C)c(C)cc21)=N\O[C@@H](C)CN1CCCCc2nc(C)c(C)cc21`: the activity, negative = inhibition was 2.64% [at 11.4 µM] (inactive).

Consider `Cc1nc2cnc(Nc3ccccc3)nc2n(C2CC2)c1=O`, for which the AC50 is 1000 nM (active).

For `CNC(=O)/C=C1\NC(C)(C)Cc2c1ccc1ccccc21`, the AC50 was 6310 nM (active).

On to `O=C1[C@@H]2[C@H]3[C@H](O)[C@H](O)C/C(=N/OC[C@@H](O)COCc4ccco4)[C@@H]3CC[C@H]2C(=O)N1c1ccc(F)cc1F`, for which the activity, negative = inhibition was -10.4% [at 11.4 µM] (inactive).

Consider `O=c1c2ccccc2sc2c(CO)ccc(NCCN3CCCCC3)c12`, for which the AC50 is 1580 nM (active).

For the compound `O=c1c(-c2ccc(F)cc2)nc2cnc(N3CCNCC3)nc2n1C1CC1`, the AC50 is 2510 nM (active).

Consider `NC(N)=NC(N)=Nc1c(F)c(F)c(F)c(F)c1F`, for which the activity, negative = inhibition is 10.9% [at 2.29 µM] (inactive).

As to `Cc1ccc(OCC(=O)Nn2cnc3ccccc32)cc1`, the AC50 was 6310 nM (active).

`CC1CCN(C(=O)Nc2ccc3nsnc3c2)CC1`: the AC50 is 11200 nM (active).

For `COc1cccc(/C=N/Nc2nc(N3CCCC3)nc(N3CCCC3)n2)c1O`, the AC50 was 2510 nM (active).

With `O=C(/C=C/c1ccc(Cl)cc1)NCCSc1ccccc1`, the AC50 was 1580 nM (active).

Turning to `COCCNc1nc(-c2c(C)noc2C)nc2ccccc12`, the AC50 was 126 nM (active).

With `Cc1ccc(CCN2CC(C(=O)NCCN3CCOCC3)CC2=O)cc1` (centres undefined), the AC50 entry was “inactive”.

Regarding `O[C@@H]1[C@@H](OCc2ccccc2)OC[C@H](O)[C@@H]1O`, the activity, negative = inhibition is -15.1% [at 11.4 µM] (inactive).

Regarding `Cc1ccccc1C(=O)Oc1ccc(Br)cc1C(=S)N1CCCC1`, the AC50 result is “inactive”.

On to `O=C(c1c(O)c2ccc(Cl)cc2[nH]c1=O)C1CC1`, for which the AC50 was 79.4 nM (active).

In the case of `O=C(O)CC/C=C\CC[C@H]1[C@@H](N2CCCCC2)[C@@H](O)C[C@@H]1OCc1ccc(-c2ccccc2)cc1`, the AC50 entry was “inactive”.

Take `CN(C)c1ccc(-c2cc(N(C)Cc3ccco3)ncn2)cc1`: the AC50 is 316 nM (active).

`O=C(O)CCCCCCCC(=O)O`: the AC50 result was “inactive”.

For the compound `CC(=O)Nc1ccc(C(=O)NNC(=O)CCc2ccccc2)cc1`, the AC50 entry is “inactive”.

Regarding `Cc1ccc2nc(-c3ccccc3)cc(C(=O)NCCCn3ccnc3)c2c1`, the AC50 is 2820 nM (active).

`O=C(CCN1C(=O)c2ccccc2C1=O)NC(=S)Nc1cccc(Cl)c1`: the AC50 is 3160 nM (active).

In the case of `Cc1ccc(S(=O)(=O)N[C@H]2COC(=O)CC=C[C@@H](C)[C@H]3C=C[C@H](O)[C@@H](COC(=O)CC=C[C@H]2C)O3)cc1`, the activity, negative = inhibition was -8.39% [at 11.4 µM] (inactive) and -5.02% [at 11.4 µM] (inactive).

As for `CCc1cc2c(nc1CC)CCN(CC/C(C)=N/OCC[C@@H]1C=C[C@H](OC(C)=O)[C@H](COC(C)=O)O1)C2`, the activity, negative = inhibition was -15.5% [at 11.4 µM] (inactive).

For the compound `COc1ccc(CCC(C)NC2C3CC4CC(C3)CC2C4)cc1` (centres undefined), the AC50 entry is “inactive”.

As to `COc1cc2nc(N3CCN(C(=O)c4ccco4)CC3)nc(N)c2cc1OC`, the activity, negative = inhibition is -13.1% [at 25.6 µM] (inactive).

In the case of `CCCCN(C)S(=O)(=O)c1ccc(C(=O)Nc2nnc(CSC)o2)cc1`, the AC50 result is “inactive”.

For the compound `CC(C)OC(=O)c1cc2ccccc2oc1=O`, the AC50 is 447 nM (active).

As to `CCN(/C=N/c1sc2c(c1C#N)CCCCC2)CC`, the AC50 was 2510 nM (active).

For `CC1(C)C(=O)C(c2ccccc2)=C2CN3C(=O)N(CCc4ccccc4)C(=O)C3(Cc3ccc(C(F)(F)F)cc3)C=C21` (centres undefined), the AC50 entry was “inactive”.

Regarding `Fc1ccc(Nc2ncnc3ccc(-c4ccoc4)cc23)cc1`, the AC50 is 1000 nM (active).

As for `CCCCCCCCCCCC(=O)O[C@H](CC(=O)O)C[N+](C)(C)C`, the AC50 result was “inactive”.

Regarding `O=c1c(CCc2ccccc2)nc2cncnc2n1C1CC1`, the AC50 is 6310 nM (active).

As to `CCOC(=O)C1=C(O)C(=O)N(Cc2ccccc2)C1`, the AC50 is 1000 nM (active).

Consider `Cc1cc(N2CCN(C)CC2)nc2ccc(NC(=O)CCC(=O)NCc3ccco3)cc12`, for which the AC50 is 1260 nM (active).

For the compound `Cc1ccccc1OCCCn1c(=O)sc2ccccc21`, the AC50 was 3160 nM (active).

On to `Cn1cnc([N+](=O)[O-])c1SCC(=O)O`, for which the activity, negative = inhibition is -9.68% [at 11.4 µM] (inactive).

`Cc1cc(N2CCOCC2)ccc1/C=C1\SC(=O)N(C(C)C)C1=O`: the AC50 is 14100 nM (active).

`CCN1C(=O)C(CC(=O)Nc2ccc(OC)cc2)N(Cc2cccnc2)C1=S` (centres undefined): the AC50 entry was “inactive”.

As for `CC(=O)c1cc(C#N)c(Oc2cccc(C(F)(F)F)c2)nc1C`, the AC50 was 1120 nM (active).

As for `Cc1ccc(-n2ccnc2SCC(=O)N(CC(C)C)C2CCS(=O)(=O)C2)c(C)c1` (centres undefined), the AC50 entry was “inactive”.

On to `Cc1nn(-c2ccc(F)cc2)c(Cl)c1/C=C(\CCC(=O)O)c1nc2ccccc2s1`, for which the AC50 entry is “inactive”.

As to `CCOC(=O)c1ccc(S(=O)(=O)Nc2ccc3cn[nH]c3c2)cc1`, the AC50 was 5010 nM (active).

In the case of `N#CC(c1ccccn1)(c1ncc(C(F)(F)F)cc1Cl)N1CCOCC1` (centres undefined), the AC50 entry was “inactive”.

With `Cc1ccc(-c2cc(C(F)F)n3ncc(C(=O)Nc4c(C)nn(Cc5c(Cl)cccc5Cl)c4C)c3n2)cc1`, the AC50 result is “inactive”.

Turning to `COc1ncc2nc(C)c(=O)n(CCc3ccccc3)c2n1`, the AC50 was 2000 nM (active).

In the case of `Cc1cccc(CNc2cc(-c3cccc(C#N)c3)ncn2)c1`, the AC50 is 158 nM (active).

For the compound `Cc1noc(C)c1C(=O)N1CCC[C@@]2(CCN(Cc3nccs3)C2)C1`, the AC50 result was “inactive”.

For the compound `CC1(C)C(=O)N(CCN2CCC(C(=O)c3ccc(F)cc3)CC2)c2ccccc21`, the AC50 result is “inactive”.

Take `NCCCCN`: the AC50 result is “inactive”.

With `c1ccc(-c2nc(-c3cccs3)[nH]c2-c2ccccc2)cc1`, the AC50 was 1000 nM (active).

Take `Cc1cccc(OCC(=O)NNC(=O)CSc2ncc(C#N)c(N)n2)c1`: the AC50 result was “inactive”.

As to `Cc1ccc(/C=C/C(=O)c2nc3ccccc3[nH]2)cc1`, the AC50 is 1780 nM (active).

As for `Cc1cnc(CNc2nc(-c3cccnc3)nc3ccccc23)cn1`, the AC50 is 2510 nM (active).

For `COc1nc(N)nc2c1ncn2[C@@H]1C[C@H](O)[C@@H](CO)O1`, the activity, negative = inhibition was -7.83% [at 11.4 µM] (inactive).

On to `CCOC(=O)CCCNC(=O)c1cncc(Br)c1`, for which the AC50 was 12600 nM (active).

For `C=CC[C@@H]1C=C[C@H](O/N=C\[C@@H](C)[C@H](OCc2ccccc2)C(C)C)[C@H](CO)O1`, the activity, negative = inhibition was 9.01% [at 11.4 µM] (inactive).

`CSc1nc(O)c(Cc2ccccc2)c(=O)[nH]1`: the AC50 result is “inactive”.

Take `CCCCn1c(=N)n(CC(=O)c2ccco2)c2ccccc21`: the AC50 is 8910 nM (active).

For the compound `COC(=O)N1CCC2(CCCN(C(=O)Nc3ccccc3)C2)CC1`, the AC50 entry was “inactive”.

With `Cc1ccccc1-c1cncnc1N(C)Cc1ccco1`, the AC50 is 15800 nM (active).

In the case of `N#CCCn1c(=O)c(-c2ccc(Cl)cc2)nc2cnc(OCc3ccccc3)nc21`, the AC50 was 2000 nM (active).

Consider `Cc1nc(SCC(=O)c2ccc(F)cc2)c([N+](=O)[O-])[nH]1`, for which the AC50 was 6310 nM (active).

With `CCOC(=O)C(=CNc1ncccc1C)C(=O)OCC`, the AC50 is 1120 nM (active).

Turning to `COc1ccc(/C=N/NC(=S)NC2CCS(=O)(=O)C2)cc1OC` (centres undefined), the AC50 was 6310 nM (active).

Consider `CCc1cccc2c3c([nH]c12)[C@@](CC)(CC(=O)O)OCC3`, for which the AC50 entry was “inactive”.

As to `CC(C)=CCC/C(C)=C/CO/N=C1/C[C@@H](O)[C@@H](O)[C@@H]2[C@@H]3C(=O)N(C(C)(C)C)C(=O)[C@H]3CC[C@H]12`, the activity, negative = inhibition is -9.03% [at 11.4 µM] (inactive).

In the case of `c1cnc2ccc(C(c3nnnn3C3CCCC3)N3CCN4CCCC4C3)cc2c1` (centres undefined), the AC50 result is “inactive”.

`COc1ccccc1N1CCN(CCCCNC(=O)c2ccc(-c3ccc(C(C)=O)cc3)cc2)CC1`: the AC50 was 25100 nM (active).

Take `C=C1c2cccc(O)c2C(O)=C2C(=O)[C@@]3(O)C(O)=C(C(N)=O)C(=O)[C@@H](N(C)C)[C@@H]3[C@@H](O)[C@H]12`: the AC50 result is “inactive”.

`COc1cccc2c(=O)c(C(=O)NCc3cccs3)c[nH]c12`: the AC50 is 631 nM (active).

Consider `c1cc2c(cc1C1CCCCC1)c1c3n2CCN[C@H]3CCC1`, for which the AC50 is 15800 nM (active).

Turning to `O=C(CNS(=O)(=O)c1ccc(Br)s1)N1CCC(N2CCCCC2)CC1`, the AC50 entry was “inactive”.

As to `CCN(CC)CCCN(Cc1cc2ccc(C)c(C)c2[nH]c1=O)C(=O)NC1CCCCC1`, the AC50 result was “inactive”.

As to `O=C(O)c1nn(-c2ccc(Cl)cc2)c2c1C(=O)c1ccccc1C2=O`, the AC50 is 251 nM (active).

`CCOc1ccccc1NC(=O)CCC(=O)O`: the AC50 result is “inactive”.

As to `CC(C)c1ccc(C(=O)CC2(O)C(=O)N(CN3CCOCC3)c3ccccc32)cc1` (centres undefined), the AC50 entry is “inactive”.

For `O=C(N/N=C\c1ccc(Sc2ccccn2)o1)c1cccc(Br)c1`, the AC50 is 15800 nM (active).

Turning to `O=C(O)c1cc2ccccc2c(Cc2cc3ccccc3c(C(=O)O)c2O)c1O` (tested in a mixture with another compound), the activity, negative = inhibition is -10.6% [at 25.6 µM] (inactive).

In the case of `CN1CCN(c2ncc3nc(-c4cn(C)c5ccccc45)c(=O)n(CCC#N)c3n2)CC1`, the AC50 was 15800 nM (active).

For `CCOC(=O)c1nc(N)sc1C(=O)OCC`, the AC50 was 7080 nM (active).

Turning to `Cc1nn(C)cc1C(C(=O)NC1CCCCC1)N(C(=O)Cc1cccs1)c1ccc(C(C)C)cc1` (centres undefined), the AC50 entry is “inactive”.

Take `COc1ccccc1CNC(=O)C1CC(=O)N(C2CCCC2)C1` (centres undefined): the AC50 entry is “inactive”.

As for `Cc1cc(C)c(S(=O)(=O)N2CCN(c3ccc([N+](=O)[O-])c(NCC4CCCO4)c3)CC2)c(C)c1` (centres undefined), the AC50 result is “inactive”.

As for `COc1ccccc1Nc1nc(-c2sc(NC(=O)c3ccccc3)nc2C)cs1`, the AC50 result was “inactive”.

As for `CCS(=O)(=O)Nc1ccc(C2=NN(C(=O)c3ccco3)C(c3ccc(C)cc3)C2)cc1` (centres undefined), the AC50 result is “inactive”.

`Cc1cccn2c(/C=N/OCc3ccc(F)cc3)c(-c3ccc(Cl)cc3)nc12`: the AC50 was 2000 nM (active).

For `CCC(CC)C(=O)Nc1c2cnn(-c3ccccc3)c2nc(=O)n1-c1ccccc1`, the AC50 entry is “inactive”.

Regarding `CC(C)(C)NC[C@H](O)COc1cccc2c1CCC(=O)N2`, the AC50 result was “inactive”.

In the case of `Cc1ccc2nc(N/N=C\c3cccc(C)n3)cc(C)c2c1`, the AC50 is 631 nM (active).

Take `Cc1ccc(CNC(=O)Cc2csc(Nc3nc(=S)[nH]c4ccccc34)n2)cc1`: the AC50 is 3160 nM (active).

For `NC(N)=Nc1ccc(Cl)cc1`, the AC50 entry is “inactive”.

In the case of `Cc1cc(C)cc(N2C(=O)CC(Sc3nnnn3-c3ccccc3)C2=O)c1` (centres undefined), the AC50 entry was “inactive”.

With `CC[C@]1(C)CC(=O)NC1=O`, the AC50 entry is “inactive”.
